High-throughput results deposited in PubChem BioAssay by The Scripps Research Institute Molecular Screening Center.
Hits are enriched below; roughly 3.4% of the tested compounds scored in any of these assays.
PAFAH2 FP inh: inhibitors of human PAFAH2; Q99487; recombinant PAFAH2, FP-rhodamine activity probe, fluorescence polarization; inhibition, % at 3.39 µM; 340,000 compounds, 0.99% hits; AID 492956;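 active = inhibition above the mean over all tested compounds plus 3 SD, cut at about 30% in these data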;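 note: inhibitors block probe labeling of enzyme so polarization drops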
PAFAH1B2 FP inh: blocks human PAF acetylhydrolase 1b catalytic subunit 2; P68402; recombinant PAFAH1B2, FP-rhodamine activity probe, fluorescence polarization; inhibition, % at 3.39 µM; 340,000 compounds, 1.2% hits;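 active = inhibition above the mean of all tested compounds plus 3 SD, cut at about 24% in these data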
pPAFAH FP inh: pPAFAH (human) enzyme inhibition; recombinant pPAFAH, FP-rhodamine probe fluorescence polarization; AID 463082; 330,000 compounds, 1.5% hits; inhibition, % at 3.39 µM; Q13093;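 active = inhibition above the mean inhibition across the screen plus 3 SD, cut at about 25% in these data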;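 note: inhibitors block binding of the rhodamine activity-based probe so polarization drops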
PP5 inh: inhibitors of human protein phosphatase 5 (PP5); purified PP5c, OMFP substrate fluorescence; inhibition, % at 6.7 µM; 320,000 compounds, 0.18% hits; AID 1987;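 active = inhibition above the campaign's mean inhibition across all tested compounds plus 3 SD, cut at about 9.5% in these data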
PAFAH1B3 FP inh: PAFAH1B3 (human) inhibition; Q15102; recombinant PAFAH1B3, FP-rhodamine probe, fluorescence polarization; inhibition, % at 3.39 µM; 340,000 compounds, 0.28% hits;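 active = inhibition above the screen-wide average of all tested compounds plus 3 SD, cut at about 25% in these data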
PP1 counter: blocks human PP1-alpha phosphatase, a PP5 counter-screen; P62136; purified PP1alpha, OMFP fluorescence; inhibition, % at 6.7 µM; 320,000 compounds, 0.9% hits; AID 2235;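 active = inhibition above the mean inhibition of all tested compounds plus 3 SD, computed separately for each screening campaign, cut at about 15% in these data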
Target sequence (P62136 whole entry, looked up): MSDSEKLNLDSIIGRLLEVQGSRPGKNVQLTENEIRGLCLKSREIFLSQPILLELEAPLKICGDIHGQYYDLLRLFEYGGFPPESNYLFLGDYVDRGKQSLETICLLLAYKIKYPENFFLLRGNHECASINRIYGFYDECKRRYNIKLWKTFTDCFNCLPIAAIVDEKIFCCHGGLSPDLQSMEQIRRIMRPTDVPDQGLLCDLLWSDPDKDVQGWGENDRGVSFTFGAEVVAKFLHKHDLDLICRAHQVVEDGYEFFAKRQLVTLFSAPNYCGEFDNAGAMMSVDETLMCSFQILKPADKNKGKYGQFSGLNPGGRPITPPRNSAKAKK
Each line names hits and unclear results; the compound was inactive in the other large screens.

O=C(COC(=O)Cc1ccsc1)Nc1ccccc1	pPAFAH FP inh 27
CCCCOc1ccc(CNC(=O)NS(=O)(=O)c2ccc(OCC(C)C)cc2)cc1	PAFAH1B2 FP inh 59
CCn1c(=O)c2c(nc(SCC(=O)Nc3ccccc3)n2C)n(C)c1=O	none
CCC(C(=O)NCc1ccccc1OC)c1ccccc1 (configuration not stated)	none
CCCc1cc(=O)n2[nH]c(C)nc2n1	none
Cc1nn(C)c(Oc2ccccc2)c1CCNS(=O)(=O)c1ccc(Cl)cc1	PAFAH1B2 FP inh 25
C#CCCc1cscc1/C=[N+](\[O-])c1ccc(C(=O)OCC)cc1	PP1 counter 15
COc1cc(C(=O)OCC(=O)NCCC2=CCCCC2)cc(OC)c1OC	none (no result: pPAFAH FP inh, PP5 inh, PP1 counter)
CC(C)(C)OC(=O)[C@H](Cc1ccccc1)NC(=O)c1nc[nH]c1C(=O)N[C@@H](Cc1ccccc1)C(=O)OC(C)(C)C	none
Nc1cc(S(=O)(=O)O)cc2ccc(S(=O)(=O)O)cc12	none (no result: pPAFAH FP inh, PP5 inh, PP1 counter)
CCN(CC)CCOc1ccc(/C(=C(\Cl)c2ccccc2)c2ccccc2)cc1	PP1 counter 17.5
COc1ccc(S(=O)(=O)Oc2ccccc2C(N)=O)cc1	none (no result: pPAFAH FP inh, PP5 inh, PP1 counter)
COc1ccc(CCN(Cc2cccs2)S(=O)(=O)c2ccc(C(=O)O)cc2)cc1OC	none
O=[N+]([O-])c1cc(C(F)(F)F)ccc1Sc1nccn1Cc1ccccc1	PAFAH1B2 FP inh 70
O=C(O)c1cccc2c1C(=O)c1ccccc1C2=O	none
CCN(C(=O)CSc1nnc(-c2ccc3c(c2)OCO3)o1)C1CCS(=O)(=O)C1 (configuration not stated)	PAFAH1B2 FP inh 32
O=C(O)c1cc(S(=O)(=O)Nc2ccccc2C(=O)O)ccc1O	none
CC(=O)Nc1ccc(S(=O)(=O)N(C)CC(=O)OCC(=O)NC(C)C23CC4CC(CC(C4)C2)C3)cc1 (configuration not stated)	PAFAH1B2 FP inh 25
CCc1cc2c(=O)c(-c3cscn3)coc2c(CN(C)C)c1O	pPAFAH FP inh 27.3
COc1cc2c(cc1OC)CN(C(=O)CCNC(=O)c1ccc(Br)cc1)CC2	none (no result: pPAFAH FP inh, PP5 inh, PP1 counter)
O=C1S/C(=C\c2ccc(O)c([N+](=O)[O-])c2)C(=O)N1c1ccccc1Cl	pPAFAH FP inh 34
Cn1c(NC(=O)c2ccco2)c(-c2ccccc2)c(=O)c2ccccc21	none
Cc1nc(NS(=O)(=O)c2ccccc2)sc1NC(=O)Nc1ccc(Cl)cc1	pPAFAH FP inh 34
O=C(O)Cc1c[nH]c2ccccc12	none
COc1ccc(CCN2C(=O)CSC2c2ccc(F)cc2)cc1 (configuration not stated)	PAFAH1B2 FP inh 26
O=C1NC(=O)/C(=C/c2ccc(-c3cc(C(=O)O)ccc3Cl)o2)S1	none
Cc1occc1C(=O)NNC(=O)Nc1ccc([N+](=O)[O-])cc1	none
COc1ccccc1Cn1c(-c2ccccc2OC)nc2ccccc21	pPAFAH FP inh 27
C[C@@H]1C(c2cccc(Cl)c2)=NN(c2ccc(Br)cc2)[C@H]1C(=O)N1CCOC1=O	none (no result: PP5 inh, PP1 counter)
COc1ccc(C(=O)COC(=O)c2cc(S(=O)(=O)N3CCCCC3)ccc2N2CCOCC2)c(OC)c1	none
O=C(NCCc1ccccc1)C1CCC(CNS(=O)(=O)c2ccccc2)CC1 (configuration not stated)	PP1 counter 16
COc1cccc(N2C(=O)C3CCCN3C2=S)c1 (configuration not stated)	none
O=C(COC(=O)CCc1c[nH]c(=O)[nH]1)Nc1ccccc1	PAFAH2 FP inh 34
O=C(NC1CCCCC1)c1sc(=S)n2c1[nH]c(=O)c1ccccc12	PAFAH2 FP inh 56.3, PAFAH1B2 FP inh 42.0, pPAFAH FP inh 31.5, PAFAH1B3 FP inh 32.4
O=S(=O)(c1ccccc1Br)N(Cc1ccccc1)CC(O)COCc1ccccc1 (configuration not stated)	none (no result: PP5 inh, PP1 counter)
CC1([N+](=O)[O-])COC2(CCCCC2)OC1	none (no result: pPAFAH FP inh, PP5 inh, PP1 counter)
